According to ChEMBL document CHEMBL2218924, “A broad activity screen in support of a chemogenomic map for kinase signalling research and drug discovery” (Biochem J, 2013):

Columns and labels:
[1] = target: T1, Serine/threonine-protein kinase BRSK2 (Homo sapiens) (UniProt Q8IWQ3); details: at 1 µM
T1 sequence (whole entry): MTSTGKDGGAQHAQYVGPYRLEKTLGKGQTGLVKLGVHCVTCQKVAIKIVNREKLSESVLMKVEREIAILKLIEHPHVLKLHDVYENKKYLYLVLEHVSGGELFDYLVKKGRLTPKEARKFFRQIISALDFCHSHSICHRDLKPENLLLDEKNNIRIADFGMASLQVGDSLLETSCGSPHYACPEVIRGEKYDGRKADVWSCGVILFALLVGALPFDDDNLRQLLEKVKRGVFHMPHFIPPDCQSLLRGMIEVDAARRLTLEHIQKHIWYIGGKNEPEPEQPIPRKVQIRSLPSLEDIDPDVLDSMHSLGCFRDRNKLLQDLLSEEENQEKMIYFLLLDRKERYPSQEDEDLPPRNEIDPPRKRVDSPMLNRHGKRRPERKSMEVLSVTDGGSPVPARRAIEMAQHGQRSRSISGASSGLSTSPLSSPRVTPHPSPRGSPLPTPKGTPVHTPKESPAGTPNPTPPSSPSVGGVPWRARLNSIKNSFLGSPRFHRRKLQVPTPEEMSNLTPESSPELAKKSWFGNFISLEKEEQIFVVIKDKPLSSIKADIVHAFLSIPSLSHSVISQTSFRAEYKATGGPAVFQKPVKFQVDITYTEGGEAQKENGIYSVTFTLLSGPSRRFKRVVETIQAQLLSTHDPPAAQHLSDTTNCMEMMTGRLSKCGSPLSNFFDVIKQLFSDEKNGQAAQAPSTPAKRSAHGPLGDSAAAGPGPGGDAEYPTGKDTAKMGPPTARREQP

[2] = target: T2, Cyclin-dependent kinase 1/cyclin B1 (Homo sapiens) (UniProt P06493+P14635); details: at 1 µM
[3] = target: T2, Cyclin-dependent kinase 1/cyclin B1 (Homo sapiens); details: at 10 µM
[4] = target: T3, Cyclin-dependent kinase 2/cyclin E (Homo sapiens) (UniProt P24864+P24941+O96020); details: at 1 µM
[5] = target: T3, Cyclin-dependent kinase 2/cyclin E (Homo sapiens); details: at 10 µM
[6] = target: T4, CDK3/cyclin E (Homo sapiens) (UniProt P24864+O96020+Q00526); details: at 1 µM
[7] = target: T4, CDK3/cyclin E (Homo sapiens); details: at 10 µM
[8] = target: T5, Cyclin-dependent kinase 5/CDK5 activator 1 (Homo sapiens) (UniProt Q00535+Q15078); details: at 1 µM
[9] = target: T5, Cyclin-dependent kinase 5/CDK5 activator 1 (Homo sapiens); details: at 10 µM
[10] = target: T5, Cyclin-dependent kinase 5/CDK5 activator 1 (Homo sapiens); details: at 1 µM; remark: listed apart in the source
[11] = target: T5, Cyclin-dependent kinase 5/CDK5 activator 1 (Homo sapiens); details: at 10 µM; remark: listed apart in the source
[12] = target: T6, CDK6/cyclin D3 (Homo sapiens) (UniProt P30281+Q00534); details: at 1 µM
[13] = target: T6, CDK6/cyclin D3 (Homo sapiens); details: at 10 µM
[14] = target: T7, Cyclin-dependent kinase 7/ cyclin H (Homo sapiens) (UniProt P51946+P50613); details: at 1 µM
[15] = target: T7, Cyclin-dependent kinase 7/ cyclin H (Homo sapiens); details: at 10 µM
[16] = target: T8, Serine/threonine-protein kinase BRSK1 (Homo sapiens) (UniProt Q8TDC3); details: at 1 µM
T8 sequence (whole entry): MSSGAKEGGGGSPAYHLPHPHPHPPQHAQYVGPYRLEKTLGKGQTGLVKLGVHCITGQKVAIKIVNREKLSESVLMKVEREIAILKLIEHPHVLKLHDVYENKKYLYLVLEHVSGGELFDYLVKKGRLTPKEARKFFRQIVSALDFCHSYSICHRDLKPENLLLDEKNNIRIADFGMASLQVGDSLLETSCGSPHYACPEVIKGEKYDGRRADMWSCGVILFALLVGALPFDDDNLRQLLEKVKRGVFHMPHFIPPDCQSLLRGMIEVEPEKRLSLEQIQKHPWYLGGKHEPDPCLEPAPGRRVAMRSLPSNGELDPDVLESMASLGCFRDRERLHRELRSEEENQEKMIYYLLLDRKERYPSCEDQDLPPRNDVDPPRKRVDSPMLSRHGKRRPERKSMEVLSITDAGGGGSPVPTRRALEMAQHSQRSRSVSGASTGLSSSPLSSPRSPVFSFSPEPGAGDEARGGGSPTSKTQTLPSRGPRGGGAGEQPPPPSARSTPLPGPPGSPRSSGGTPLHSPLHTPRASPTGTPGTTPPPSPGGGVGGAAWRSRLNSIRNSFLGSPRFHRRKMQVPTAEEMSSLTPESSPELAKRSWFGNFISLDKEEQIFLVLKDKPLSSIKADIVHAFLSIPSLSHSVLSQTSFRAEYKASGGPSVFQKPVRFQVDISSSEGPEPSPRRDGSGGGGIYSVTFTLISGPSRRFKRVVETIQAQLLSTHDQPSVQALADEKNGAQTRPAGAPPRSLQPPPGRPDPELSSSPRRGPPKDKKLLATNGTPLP

[17] = target: T8, Serine/threonine-protein kinase BRSK1 (Homo sapiens); details: at 10 µM
[18] = target: T9, Cyclin-dependent kinase 2/cyclin A (Homo sapiens) (UniProt P24941+P20248+P78396); details: at 1 µM
[19] = target: T9, Cyclin-dependent kinase 2/cyclin A (Homo sapiens); details: at 10 µM
[20] = target: T1, Serine/threonine-protein kinase BRSK2 (Homo sapiens); details: at 10 µM

T5 sequence (Q00535 whole entry): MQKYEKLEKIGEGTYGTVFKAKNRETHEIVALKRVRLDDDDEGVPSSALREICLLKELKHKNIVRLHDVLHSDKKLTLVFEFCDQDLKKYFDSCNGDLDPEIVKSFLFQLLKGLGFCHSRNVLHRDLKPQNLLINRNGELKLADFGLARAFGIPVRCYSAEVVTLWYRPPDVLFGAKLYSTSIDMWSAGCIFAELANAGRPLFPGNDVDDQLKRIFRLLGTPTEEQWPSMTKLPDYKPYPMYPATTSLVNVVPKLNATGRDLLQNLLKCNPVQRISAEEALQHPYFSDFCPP
T5 sequence (Q15078 99-307 partner limits assumed): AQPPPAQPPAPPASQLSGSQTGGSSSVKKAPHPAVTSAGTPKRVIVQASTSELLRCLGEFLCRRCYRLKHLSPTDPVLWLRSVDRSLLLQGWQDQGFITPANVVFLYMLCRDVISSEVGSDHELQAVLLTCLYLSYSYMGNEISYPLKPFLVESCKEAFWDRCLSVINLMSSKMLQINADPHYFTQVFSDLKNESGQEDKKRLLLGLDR
T4 sequence (O96020 whole entry, looked up): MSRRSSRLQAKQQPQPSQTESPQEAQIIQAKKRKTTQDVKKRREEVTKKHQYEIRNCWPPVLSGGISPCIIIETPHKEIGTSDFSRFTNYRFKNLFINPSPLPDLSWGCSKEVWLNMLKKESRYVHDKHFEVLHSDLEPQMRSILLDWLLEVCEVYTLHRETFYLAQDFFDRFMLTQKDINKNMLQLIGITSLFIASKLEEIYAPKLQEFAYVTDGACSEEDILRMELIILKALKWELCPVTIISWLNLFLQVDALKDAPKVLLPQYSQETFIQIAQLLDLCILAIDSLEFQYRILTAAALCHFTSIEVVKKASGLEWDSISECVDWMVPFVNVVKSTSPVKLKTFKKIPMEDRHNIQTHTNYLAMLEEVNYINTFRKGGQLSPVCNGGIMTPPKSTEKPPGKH
T4 sequence (P24864 whole entry, looked up): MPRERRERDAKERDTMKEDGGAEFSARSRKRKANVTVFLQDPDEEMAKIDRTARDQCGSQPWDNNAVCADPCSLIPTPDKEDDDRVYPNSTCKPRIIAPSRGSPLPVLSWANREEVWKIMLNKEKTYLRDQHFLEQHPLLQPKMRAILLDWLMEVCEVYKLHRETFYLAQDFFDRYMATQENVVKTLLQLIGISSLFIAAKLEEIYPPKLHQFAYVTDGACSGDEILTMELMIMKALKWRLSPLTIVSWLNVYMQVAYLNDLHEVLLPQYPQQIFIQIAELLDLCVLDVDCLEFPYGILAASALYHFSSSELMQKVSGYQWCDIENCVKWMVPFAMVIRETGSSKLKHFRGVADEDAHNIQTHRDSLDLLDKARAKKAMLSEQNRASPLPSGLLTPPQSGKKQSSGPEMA
T4 sequence (Q00526 whole entry, looked up): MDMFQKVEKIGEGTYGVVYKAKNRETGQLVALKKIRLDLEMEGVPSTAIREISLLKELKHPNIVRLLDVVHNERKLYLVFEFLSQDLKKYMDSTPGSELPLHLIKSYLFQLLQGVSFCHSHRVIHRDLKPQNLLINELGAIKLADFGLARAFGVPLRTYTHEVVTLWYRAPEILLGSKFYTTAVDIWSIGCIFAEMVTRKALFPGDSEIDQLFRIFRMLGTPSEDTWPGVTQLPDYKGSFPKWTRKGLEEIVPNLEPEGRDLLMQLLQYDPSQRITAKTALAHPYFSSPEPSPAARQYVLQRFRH
T2 sequence (P06493 whole entry, looked up): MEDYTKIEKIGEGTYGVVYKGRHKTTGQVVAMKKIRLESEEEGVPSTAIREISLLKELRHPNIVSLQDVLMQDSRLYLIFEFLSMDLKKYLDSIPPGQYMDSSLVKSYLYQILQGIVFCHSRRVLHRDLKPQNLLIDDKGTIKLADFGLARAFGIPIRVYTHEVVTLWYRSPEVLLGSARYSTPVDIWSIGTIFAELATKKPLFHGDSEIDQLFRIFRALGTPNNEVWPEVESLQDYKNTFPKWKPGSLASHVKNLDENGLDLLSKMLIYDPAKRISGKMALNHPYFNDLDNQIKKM
T2 sequence (P14635 whole entry, looked up): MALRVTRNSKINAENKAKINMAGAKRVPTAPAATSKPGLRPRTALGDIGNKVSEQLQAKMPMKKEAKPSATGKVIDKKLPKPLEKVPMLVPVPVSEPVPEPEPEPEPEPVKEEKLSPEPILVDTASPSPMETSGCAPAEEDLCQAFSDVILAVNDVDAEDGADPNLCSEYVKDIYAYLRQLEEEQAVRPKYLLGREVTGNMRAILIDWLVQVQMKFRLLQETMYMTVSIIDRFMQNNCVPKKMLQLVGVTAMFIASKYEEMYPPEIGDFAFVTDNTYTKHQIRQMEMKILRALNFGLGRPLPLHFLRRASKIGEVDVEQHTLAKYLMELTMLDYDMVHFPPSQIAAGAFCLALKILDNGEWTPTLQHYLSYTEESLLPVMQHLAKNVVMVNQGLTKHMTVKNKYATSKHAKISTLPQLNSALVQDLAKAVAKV

Row | SMILES | residual activity [1] [%] | residual activity [2] [%] | residual activity [3] [%] | residual activity [4] [%] | residual activity [5] [%] | residual activity [6] [%] | residual activity [7] [%] | residual activity [8] [%] | residual activity [9] [%] | residual activity [10] [%] | residual activity [11] [%] | residual activity [12] [%] | residual activity [13] [%] | residual activity [14] [%] | residual activity [15] [%] | residual activity [16] [%] | residual activity [17] [%] | residual activity [18] [%] | residual activity [19] [%] | residual activity [20] [%]
1 | COc1cc2c(cc1OC)-c1n[nH]c(Nc3cccc(F)c3)c1C2 | 104 | 114 | 103 | 98 | 68 | 78 | 46 | 82 | 53 | 81 | 61 | 76 | 71 | 83 | 75 |  |  |  |  | 
2 | c1ccc(-c2cnc(Nc3ccc(OCCN4CCCC4)cc3)s2)cc1 |  | 113 | 62 |  |  | 81 | 43 | 64 | 17 | 71 | 25 | 38 | 6 | 70 | 39 | 46 | 42 | 147 | 70 | 
3 | CSc1nc(-c2ccc(F)cc2)c(-c2ccnc(NC(C)c3ccccc3)c2)[nH]1 (stereo not given) |  | 98 | 86 | 96 | 86 | 93 | 84 |  | 101 |  |  |  |  | 100 | 67 | 100 | 55 |  | 80 | 
4 | COc1ccc(-c2cnc3c(-c4ccsc4)cnn3c2)cc1 |  |  |  | 99 | 96 | 85 |  |  | 88 | 85 |  | 85 | 96 | 90 |  |  |  |  |  | 
5 | Nc1ncnc2c1c(-c1ccc(Oc3ccccc3)cc1)cn2C1CCCC1 | 63 | 104 | 85 | 94 | 79 | 90 | 81 | 78 | 58 | 80 | 76 | 85 | 66 | 78 | 95 | 17 |  | 113 | 72 | 61
7 | O=C(Nc1nc2ccccc2n1CCN1CCOCC1)c1cccc([N+](=O)[O-])c1 |  | 114 | 103 | 106 | 104 |  |  |  |  |  |  | 88 | 88 | 75 | 77 | 83 | 78 |  |  | 
8 | N#C/C(=C\c1ccc(O)c(O)c1)C(=O)NCc1ccccc1 |  |  |  |  |  | 100 | 81 |  |  |  |  |  |  |  |  |  |  |  | 85 | 
9 | CC(C)[C@H](CO)Nc1nc(Nc2cc(N)cc(Cl)c2)c2ncn(C(C)C)c2n1 |  |  |  |  |  |  |  |  |  | 20 | 2 |  |  | 43 | 6 | 91 | 75 |  |  | 
10 | NCCNc1ncc(C(N)=O)c(Nc2cccc(C(F)(F)F)c2)n1 |  |  | 43 |  | 47 |  |  | 77 | 25 | 70 | 33 |  |  | 78 | 49 |  |  | 131 | 65 | 
11 | O=C1Nc2ccccc2/C1=C\c1c(Cl)[nH]c2ccccc12 |  |  | 68 | 82 | 58 |  | 55 |  | 40 |  | 40 |  | 32 |  | 59 |  | 46 | 83 | 57 | 
12 | O=S(=O)(NCCNC/C=C/c1ccc(Br)cc1)c1cccc2cnccc12 |  |  |  |  |  |  | 59 |  |  |  | 63 |  |  |  | 41 | 80 | 53 |  |  | 
13 | CCN1/C(=C/C(C)=O)Sc2ccc(OC)cc21 |  |  |  | 81 | 76 | 82 | 80 |  |  |  | 71 |  |  | 82 | 81 |  |  |  |  | 
14 | Nc1nccc(-c2c(-c3ccc(F)cc3)ncn2C2CCNCC2)n1 | 128 | 115 |  |  |  |  |  |  |  |  |  |  |  | 100 | 68 |  |  | 79 | 77 | 82
15 | O=C1Cc2c([nH]c3ccc([N+](=O)[O-])cc23)-c2ccccc2N1 | 32 | 47 | 23 |  | 11 |  | 6 | 9 | 6 | 6 | 6 | 60 | 26 |  |  |  |  | 14 | 10 | 20
16 | CCOC(=O)c1c(C)[nH]c(/C=C2\C(=O)Nc3ccccc32)c1C |  |  |  | 99 | 95 | 100 | 90 |  |  |  |  | 93 | 95 |  |  |  |  | 140 | 100 | 
17 | CCCCc1c(-c2ccc(OC)cc2)[nH]c2nccnc12 | 104 | 31 | 26 | 30 | 46 | 40 | 32 | 19 | 33 | 25 | 38 | 87 | 58 | 84 | 44 |  |  | 48 | 25 | 
